{"source": "PubChem BioAssay (NCATS)", "key": {"[1]": {"assay": "qHTS for Inhibitors of the Functional Ribonucleoprotein Complex (vRNP) of Lassa (LASV) Arenavirus: Viability assay - alamar blue signal for LASV Primary Screen (AID 1347083; calls by dose curve; tested in HEK293 reporter line; further: nearly all actives have a fitted effect of over 80% in size; further: potency means the concentration at half of the fitted maximal effect)", "conditions": "cell viability, alamar blue fluorescence (LASV minigenome counter-screen); series mostly up to 57.5 µM"}, "[2]": {"assay": "qHTS for Inhibitors of the Functional Ribonucleoprotein Complex (vRNP) of Lymphocytic Choriomeningitis Arenaviruses (LCMV): Viability assay - alamar blue signal for LCMV Primary Screen (AID 1347085; calls by dose curve; tested in HEK293 reporter line; further: nearly all actives have a fitted effect of over 80% in size; further: potency means the concentration at half of the fitted maximal effect)", "conditions": "alamar blue viability counter-screen, LCMV vRNP screen cells; series mostly up to 57.5 µM"}, "[3]": {"target": "Nucleoprotein (Lymphocytic choriomeningitis virus (strain Armstrong)) (UniProt P09992)", "sequence (P09992 whole entry, looked up)": "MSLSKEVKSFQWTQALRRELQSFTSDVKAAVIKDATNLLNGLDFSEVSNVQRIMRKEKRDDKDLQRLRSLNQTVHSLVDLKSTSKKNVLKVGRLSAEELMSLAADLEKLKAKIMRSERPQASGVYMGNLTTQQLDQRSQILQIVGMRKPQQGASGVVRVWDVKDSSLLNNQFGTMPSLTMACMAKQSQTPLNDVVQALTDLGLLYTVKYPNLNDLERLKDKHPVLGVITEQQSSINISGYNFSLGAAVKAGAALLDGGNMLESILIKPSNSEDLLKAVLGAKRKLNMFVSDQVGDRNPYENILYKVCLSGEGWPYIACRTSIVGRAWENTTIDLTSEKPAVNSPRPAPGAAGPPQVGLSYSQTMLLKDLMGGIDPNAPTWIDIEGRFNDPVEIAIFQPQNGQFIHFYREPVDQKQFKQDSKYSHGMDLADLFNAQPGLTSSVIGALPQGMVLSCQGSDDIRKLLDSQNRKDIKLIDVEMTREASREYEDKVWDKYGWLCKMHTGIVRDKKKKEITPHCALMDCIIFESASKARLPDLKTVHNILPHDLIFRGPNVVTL", "assay": "qHTS for Inhibitors of the Functional Ribonucleoprotein Complex (vRNP) of Lymphocytic Choriomeningitis Arenaviruses (LCMV): LCMV Primary Screen - GLuc reporter signal (AID 1347086); further: nearly all actives have a fitted effect of over 70% in size", "conditions": "LCMV minigenome vRNP cell assay, Gaussia luciferase reporter; series mostly up to 57.5 µM"}}, "note": "Results filed as inconclusive are left out. A call without a number means that no potency is given here. Calls of active or inactive are those of the source. Unless noted, the call rests on the fitted dose curve.", "data": [{"smiles": "C[N+]1(C)C2CCC1CC(OC(=O)C(CO)c1ccccc1)C2", "note": "(stereo not given)", "values": [{"measurement": "Potency", "setting": "[1]", "result": "inactive"}, {"measurement": "Potency", "setting": "[2]", "result": "inactive"}, {"measurement": "Potency", "setting": "[3]", "result": "inactive"}]}, {"smiles": "CC(C)C(C)(C)C(C)(C)C(C)(C)S", "values": [{"measurement": "Potency", "setting": "[1]", "result": "inactive"}, {"measurement": "Potency", "setting": "[2]", "result": "inactive"}, {"measurement": "Potency", "setting": "[3]", "result": "inactive"}]}, {"smiles": "CC(=O)NC(C)c1ccc(Oc2ccc(OC(C)C)cc2)cc1", "note": "(stereo not given)", "values": [{"measurement": "Potency", "setting": "[1]", "result": "inactive"}, {"measurement": "Potency", "setting": "[2]", "result": "inactive"}, {"measurement": "Potency", "setting": "[3]", "result": "inactive"}]}, {"smiles": "CCCCCCCCCCCCCC(=O)OC(C)C", "values": [{"measurement": "Potency", "setting": "[1]", "result": "inactive"}, {"measurement": "Potency", "setting": "[2]", "result": "inactive"}, {"measurement": "Potency", "setting": "[3]", "result": "inactive"}]}, {"smiles": "C[C@@H]1O[C@H](C[N+](C)(C)C)C[C@H]1O", "values": [{"measurement": "Potency", "setting": "[1]", "result": "inactive"}, {"measurement": "Potency", "setting": "[2]", "result": "inactive"}, {"measurement": "Potency", "setting": "[3]", "result": "inactive"}]}, {"smiles": "CC1(C)Cc2c(-c3ccccc3)c(-c3ccc(Cl)cc3)c(CC(=O)O)n2C1", "values": [{"measurement": "Potency", "setting": "[1]", "result": "inactive"}, {"measurement": "Potency", "setting": "[2]", "result": "inactive"}, {"measurement": "Potency", "setting": "[3]", "result": "inactive"}]}, {"smiles": "CCOc1cc(NC(C)=O)ccc1C(=O)OC", "values": [{"measurement": "Potency", "setting": "[1]", "result": "inactive"}, {"measurement": "Potency", "setting": "[2]", "result": "inactive"}, {"measurement": "Potency", "setting": "[3]", "result": "inactive"}]}, {"smiles": "O=S(c1cc(Cl)cc(Cl)c1O)c1cc(Cl)cc(Cl)c1O", "values": [{"measurement": "Potency", "setting": "[1]", "result": "inactive"}, {"measurement": "Potency", "setting": "[2]", "result": "inactive"}, {"measurement": "Potency", "setting": "[3]", "result": "inactive"}]}, {"smiles": "CC(C)[C@H](CO)Nc1nc(Nc2ccc(C(=O)O)c(Cl)c2)c2ncn(C(C)C)c2n1", "values": [{"measurement": "Potency", "setting": "[1]", "result": "217 nM (active)"}, {"measurement": "Potency", "setting": "[2]", "result": "3850 nM (active)"}, {"measurement": "Potency", "setting": "[3]", "result": "inactive"}]}, {"smiles": "CCCN(CCC)C1CCc2ccc(O)cc2C1", "note": "(stereo not given)", "values": [{"measurement": "Potency", "setting": "[1]", "result": "inactive"}, {"measurement": "Potency", "setting": "[2]", "result": "inactive"}, {"measurement": "Potency", "setting": "[3]", "result": "inactive"}]}, {"smiles": "O=C(Oc1ccccc1)c1cccc(C(=O)Oc2ccccc2)c1", "values": [{"measurement": "Potency", "setting": "[1]", "result": "inactive"}, {"measurement": "Potency", "setting": "[2]", "result": "inactive"}, {"measurement": "Potency", "setting": "[3]", "result": "inactive"}]}, {"smiles": "O=C(Nc1cccc(C2=NCCN2)c1)Nc1cccc(C2=NCCN2)c1", "values": [{"measurement": "Potency", "setting": "[1]", "result": "inactive"}, {"measurement": "Potency", "setting": "[2]", "result": "inactive"}, {"measurement": "Potency", "setting": "[3]", "result": "inactive"}]}, {"smiles": "CC(C)C[C@H](NC(=O)[C@@H](O)[C@H](N)Cc1ccccc1)C(=O)O", "values": [{"measurement": "Potency", "setting": "[1]", "result": "inactive"}, {"measurement": "Potency", "setting": "[2]", "result": "inactive"}, {"measurement": "Potency", "setting": "[3]", "result": "inactive"}]}, {"smiles": "O=C1CCCC2=C1C(c1[nH]ncc1Cl)N=C(Nc1nc3ccccc3o1)N2", "note": "(stereo not given)", "values": [{"measurement": "Potency", "setting": "[1]", "result": "inactive"}, {"measurement": "Potency", "setting": "[2]", "result": "inactive"}, {"measurement": "Potency", "setting": "[3]", "result": "inactive"}]}, {"smiles": "Clc1ccccc1CN1CCc2sccc2C1", "values": [{"measurement": "Potency", "setting": "[1]", "result": "inactive"}, {"measurement": "Potency", "setting": "[2]", "result": "inactive"}, {"measurement": "Potency", "setting": "[3]", "result": "inactive"}]}]}
